Several values for one entry are separate records, joined by “and”; a condition that tells them apart may be missing. Equal entries are not always repeated. Records with an inconclusive call do not appear. Entries that show only a call come without a potency. Activity calls are given as the source filed them. Unless noted, calls follow the shape of the dose curve; as a rule, active = well fitted inhibition curve with a large enough effect; inconclusive = small, poorly fitted or top-dose-only effect; inactive = flat fitted curve, though single readings scatter.
test system: not listed separately; assay: qHTS Assay for Lipid Storage Modulators (AID 1519; calls by dose curve); details: Drosophila S3 cells, BODIPY lipid droplet/cell ratio, laser cytometry; at 57.5 µM (top of the series); cells loaded with oleic acid
Procedure, shortened: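 Cells seeded at 5,000 per well were treated with compounds over a concentration series and loaded with oleic acid (400 uM, as added). Lipid droplet fluorescence (488 nm excitation, 500-530 nm channel) was read by laser-scanning cytometry and normalized to 20 uM Triacsin C.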

| SMILES | activity change, negative = inhibition |
| --- | --- |
| O=C(Nc1cc(C(=O)Nc2ccc(S(=O)(=O)O)cc2S(=O)(=O)O)cc(C(=O)Nc2ccc(S(=O)(=O)O)cc2S(=O)(=O)O)c1)Nc1cc(C(=O)Nc2ccc(S(=O)(=O)O)cc2S(=O)(=O)O)cc(C(=O)Nc2ccc(S(=O)(=O)O)cc2S(=O)(=O)O)c1 | 10.5% (inactive) |
| O=C(Nc1ccc(C(=O)Nc2ccc(C(=O)Nc3ccc(S(=O)(=O)O)c4cc(S(=O)(=O)O)cc(S(=O)(=O)O)c34)cc2)cc1)Nc1ccc(C(=O)Nc2ccc(C(=O)Nc3ccc(S(=O)(=O)O)c4cc(S(=O)(=O)O)cc(S(=O)(=O)O)c34)cc2)cc1 | 5.27% (inactive) |
| O=C(OC1Cc2c(O)cc(O)cc2OC1c1cc(O)c(O)c(O)c1-c1c(C2Oc3cc(O)cc(O)c3CC2OC(=O)c2cc(O)c(O)c(O)c2)cc(O)c(O)c1O)c1cc(O)c(O)c(O)c1 (stereo unspecified) | 6.84% (inactive) |

same assay, conditions: Drosophila S3 cells, BODIPY lipid droplet/cell ratio, laser cytometry; measured here: cell count channel max response; cells loaded with oleic acid

| SMILES | max response [%] |
| --- | --- |
| O=C(Nc1cc(C(=O)Nc2ccc(S(=O)(=O)O)cc2S(=O)(=O)O)cc(C(=O)Nc2ccc(S(=O)(=O)O)cc2S(=O)(=O)O)c1)Nc1cc(C(=O)Nc2ccc(S(=O)(=O)O)cc2S(=O)(=O)O)cc(C(=O)Nc2ccc(S(=O)(=O)O)cc2S(=O)(=O)O)c1 | -19.5 |
| O=C(Nc1ccc(C(=O)Nc2ccc(C(=O)Nc3ccc(S(=O)(=O)O)c4cc(S(=O)(=O)O)cc(S(=O)(=O)O)c34)cc2)cc1)Nc1ccc(C(=O)Nc2ccc(C(=O)Nc3ccc(S(=O)(=O)O)c4cc(S(=O)(=O)O)cc(S(=O)(=O)O)c34)cc2)cc1 | -4.46 |
| O=C(OC1Cc2c(O)cc(O)cc2OC1c1cc(O)c(O)c(O)c1-c1c(C2Oc3cc(O)cc(O)c3CC2OC(=O)c2cc(O)c(O)c(O)c2)cc(O)c(O)c1O)c1cc(O)c(O)c(O)c1 (stereo unspecified) | 16.9 |

same assay, conditions: Drosophila S3 cells, BODIPY lipid droplet/cell ratio, laser cytometry; measured here: lipid channel max response; cells loaded with oleic acid

| SMILES | max response [%] |
| --- | --- |
| O=C(Nc1cc(C(=O)Nc2ccc(S(=O)(=O)O)cc2S(=O)(=O)O)cc(C(=O)Nc2ccc(S(=O)(=O)O)cc2S(=O)(=O)O)c1)Nc1cc(C(=O)Nc2ccc(S(=O)(=O)O)cc2S(=O)(=O)O)cc(C(=O)Nc2ccc(S(=O)(=O)O)cc2S(=O)(=O)O)c1 | -13.3 |
| O=C(Nc1ccc(C(=O)Nc2ccc(C(=O)Nc3ccc(S(=O)(=O)O)c4cc(S(=O)(=O)O)cc(S(=O)(=O)O)c34)cc2)cc1)Nc1ccc(C(=O)Nc2ccc(C(=O)Nc3ccc(S(=O)(=O)O)c4cc(S(=O)(=O)O)cc(S(=O)(=O)O)c34)cc2)cc1 | 0.0462 |
| O=C(OC1Cc2c(O)cc(O)cc2OC1c1cc(O)c(O)c(O)c1-c1c(C2Oc3cc(O)cc(O)c3CC2OC(=O)c2cc(O)c(O)c(O)c2)cc(O)c(O)c1O)c1cc(O)c(O)c(O)c1 (stereo unspecified) | 25.4 |

target: Ubiquitin carboxyl-terminal hydrolase 1 (Homo sapiens) (UniProt O94782); assay: Inhibitors of USP1/UAF1: Pilot qHTS (AID 504865); details: purified USP1/UAF1, Ub-rhodamine cleavage fluorescence; series mostly up to 114 µM; also: nearly all actives have a fitted effect of over 35% in size; also: potency is read from the fitted curve at half-maximal effect;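 as to activity change, negative = inhibition: rhodamine fluorescence freed from ubiquitin-rhodamine substrate followed over time; top concentration of the series differs between compounds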
Procedure, shortened: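 USP1/UAF1 complex (1nM) preincubated with compound 15 min at room temperature, then Ub-Rho substrate (150nM final) added. Fluorescence read kinetically at 480/540 nm, 6 reads every 60 seconds. Buffer: 50mM HEPES pH 7.8, 0.5mM EDTA, 0.1 mg/ml BSA, 1mM TCEP, 0.01% Tween-20.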

Chain of Ubiquitin carboxyl-terminal hydrolase 1 (Homo sapiens) (O94782 whole entry, looked up): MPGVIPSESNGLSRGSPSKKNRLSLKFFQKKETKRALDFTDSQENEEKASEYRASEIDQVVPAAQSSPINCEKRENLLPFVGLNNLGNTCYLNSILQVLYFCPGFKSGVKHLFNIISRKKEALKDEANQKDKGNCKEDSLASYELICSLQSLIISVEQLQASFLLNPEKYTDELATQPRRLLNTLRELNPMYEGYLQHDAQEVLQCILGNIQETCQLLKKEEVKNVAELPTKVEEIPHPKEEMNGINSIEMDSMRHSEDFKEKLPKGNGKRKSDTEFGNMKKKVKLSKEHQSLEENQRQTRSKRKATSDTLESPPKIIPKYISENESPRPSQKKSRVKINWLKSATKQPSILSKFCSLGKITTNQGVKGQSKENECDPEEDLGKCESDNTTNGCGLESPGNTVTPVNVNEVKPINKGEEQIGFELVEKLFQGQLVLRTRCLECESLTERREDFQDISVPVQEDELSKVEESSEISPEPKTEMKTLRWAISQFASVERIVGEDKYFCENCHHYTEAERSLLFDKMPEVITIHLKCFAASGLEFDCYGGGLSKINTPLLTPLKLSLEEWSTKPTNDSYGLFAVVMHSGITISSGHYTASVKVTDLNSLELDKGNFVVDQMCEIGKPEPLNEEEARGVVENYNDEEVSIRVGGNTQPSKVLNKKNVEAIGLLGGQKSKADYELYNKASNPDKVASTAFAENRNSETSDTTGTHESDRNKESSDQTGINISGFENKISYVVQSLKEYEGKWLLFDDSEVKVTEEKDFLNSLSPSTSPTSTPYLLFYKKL

| SMILES | Potency |
| --- | --- |
| O=C(O)c1nc2cc(Cl)c(Cl)cc2[nH]c1=O | inactive |
| O=C(Nc1cc(C(=O)Nc2ccc(S(=O)(=O)O)cc2S(=O)(=O)O)cc(C(=O)Nc2ccc(S(=O)(=O)O)cc2S(=O)(=O)O)c1)Nc1cc(C(=O)Nc2ccc(S(=O)(=O)O)cc2S(=O)(=O)O)cc(C(=O)Nc2ccc(S(=O)(=O)O)cc2S(=O)(=O)O)c1 | 1 µM (active) |
| O=C(Nc1ccc(C(=O)Nc2ccc(C(=O)Nc3ccc(S(=O)(=O)O)c4cc(S(=O)(=O)O)cc(S(=O)(=O)O)c34)cc2)cc1)Nc1ccc(C(=O)Nc2ccc(C(=O)Nc3ccc(S(=O)(=O)O)c4cc(S(=O)(=O)O)cc(S(=O)(=O)O)c34)cc2)cc1 | 39.8 µM (active) |
| O=C(OC1Cc2c(O)cc(O)cc2OC1c1cc(O)c(O)c(O)c1-c1c(C2Oc3cc(O)cc(O)c3CC2OC(=O)c2cc(O)c(O)c(O)c2)cc(O)c(O)c1O)c1cc(O)c(O)c(O)c1 (stereo unspecified) | 50.1 µM (active) |

test system: not listed separately; assay: Confirmatory screen GU Rhodamine qHTS for Zika virus inhibitors qHTS (AID 1347157); details: purified enzyme assay, Rhodamine110 substrate fluorescence, 15 min; series mostly up to 114 µM; also: nearly all actives have a fitted effect of over 70% in size; also: potency is read from the fitted curve at half-maximal effect
Procedure, shortened: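 In dose–response format, inhibition of unlinked protease (25 nM) was measured with 1.5 microM bis-peptide Rhodamine110 substrate. Aprotinin served as the intraplate control.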

| SMILES | Potency |
| --- | --- |
| O=C(Nc1ccc(C(=O)OCc2cc(=O)n3nc(C4CC4)sc3n2)cc1)c1ccccc1 | inactive |
| CCOC(=O)c1ccc(CN(Cc2ccc(F)cc2)S(=O)(=O)c2ccc(F)c(C(=O)Nc3ccccc3C(F)(F)F)c2)cc1 | inactive |
| CC(C)c1nn2c(=O)cc(COC(=O)c3ccccc3NC(=O)c3cccc(Cl)c3)nc2s1 | inactive |
| COc1ccc(OC)c(Nc2sc(C(=O)c3ccccc3)c(N)c2S(=O)(=O)c2ccccc2)c1 | inactive |
| CCOC(=O)c1ccc(N2C(=O)c3n[nH]c(-c4cccs4)c3C2c2ccc(C(C)(C)C)cc2)cc1 (stereo unspecified) | 20 µM (active) |
| CC(C)c1ccc(Nc2sc(C(=O)c3ccccc3)c(N)c2S(=O)(=O)c2ccccc2)cc1 | inactive |
| O=C(O)c1nc2cc(Cl)c(Cl)cc2[nH]c1=O | inactive |
| CCCCc1nn2c(=O)cc(COC(=O)c3ccc(NC(=O)c4cccs4)cc3)nc2s1 | inactive |
| CCOC(=O)c1ccc(N2C(=O)c3n[nH]c(-c4cccs4)c3C2c2ccc(Cl)cc2Cl)cc1 (stereo unspecified) | 31.6 µM (active) |
| CCOC(=O)c1c(-c2ccccc2)csc1NC(=O)c1cc(-c2ccc(Cl)cc2)on1 | inactive |
| Nc1c(N=Nc2ccc([N+](=O)[O-])cc2)c(S(=O)(=O)O)cc2cc(S(=O)(=O)O)c(/C=C/c3ccccc3)c(O)c12 | 3.16 µM (active) |
| O=C(Nc1ccccc1C(=O)OCc1cc(=O)n2c3c(sc2n1)CCCC3)c1ccc(F)cc1 | inactive |
| O=C(Nc1ccccc1C(=O)OCc1cc(=O)n2c3c(sc2n1)CCCC3)c1cccc(Cl)c1 | inactive |
| CCOC(=O)c1ccccc1NC(=O)CSc1ccc(-c2sc(-c3ccccc3)nc2C)nn1 | inactive |
| O=C(Nc1ccccc1C(=O)OCc1cc(=O)n2c3c(sc2n1)CCCC3)c1ccc(Cl)cc1 | inactive |
| CCOC(=O)c1ccc(NC(=O)c2nc(SCc3ccc(F)cc3)ncc2Cl)cc1 | inactive |
| CCCCOC(=O)c1ccc(NC(=O)c2ccc3c(c2)CCN3S(=O)(=O)c2ccccc2)cc1 | inactive |

| SMILES | Potency |
| --- | --- |
| O=C(COC(=O)c1cccc(NC(=O)c2ccc(Br)cc2)c1)c1ccc(Cl)cc1 | inactive |
| CC(Oc1ccccc1)C(=O)Nc1ccc(C(=O)OCc2cc(=O)n3nc(C(C)C)sc3n2)cc1 (stereo unspecified) | inactive |
| O=C(OCc1cc(=O)n2nc(C3CC3)sc2n1)c1ccc(NC(=O)c2ccccc2Cl)cc1 | 50.1 µM (active) |
| O=C(Nc1ccccc1C(F)(F)F)c1ccc2oc(=O)c(S(=O)(=O)c3ccc(F)cc3)cc2c1 | inactive |
| O=C(Nc1ccc(C(=O)OCc2cc(=O)n3nc(C4CC4)sc3n2)cc1)c1ccc(F)cc1 | inactive |
| O=C(Nc1cc(C(=O)Nc2ccc(S(=O)(=O)O)cc2S(=O)(=O)O)cc(C(=O)Nc2ccc(S(=O)(=O)O)cc2S(=O)(=O)O)c1)Nc1cc(C(=O)Nc2ccc(S(=O)(=O)O)cc2S(=O)(=O)O)cc(C(=O)Nc2ccc(S(=O)(=O)O)cc2S(=O)(=O)O)c1 | 2.24 µM (active) and 4.47 µM (active) |
| COc1ccc(S(=O)(=O)c2c(Nc3ccc(C)cc3)sc(C(=O)c3ccc4c(c3)OCO4)c2N)cc1 | inactive |
| O=C(Nc1ccccc1C(=O)OCc1cc(=O)n2nc(C3CC3)sc2n1)c1cccc(Cl)c1 | inactive |
| O=C(CNC(=O)c1ccccc1F)OCc1cc(=O)n2nc(C3CCCCC3)sc2n1 | inactive |
| CCS(=O)(=O)c1cccc(C(=O)Nc2ccc(-c3nc4ccccc4s3)c(O)c2)c1 | 25.1 µM (active) |
| O=C(Nc1ccc(C(=O)Nc2ccc(C(=O)Nc3ccc(S(=O)(=O)O)c4cc(S(=O)(=O)O)cc(S(=O)(=O)O)c34)cc2)cc1)Nc1ccc(C(=O)Nc2ccc(C(=O)Nc3ccc(S(=O)(=O)O)c4cc(S(=O)(=O)O)cc(S(=O)(=O)O)c34)cc2)cc1 | 2 µM (active) |
| CCOC(=O)c1ccc(NC(=O)c2nc(SCc3ccccc3F)ncc2Cl)cc1 | inactive |
| N#C/C(=C\c1ccc(-c2cc(Cl)ccc2Cl)o1)C(=O)Nc1ccccc1C(=O)O | 3.16 µM (active) |
| O=C(Nc1cccc(C(=O)OCc2cc(=O)n3c4c(sc3n2)CCCC4)c1)c1cccc(Cl)c1 | inactive |
| Cc1ccc(OCC(=O)Nc2ccccc2C(=O)OCc2cc(=O)n3nc(C4CC4)sc3n2)cc1 | inactive |
| CC(=O)Nc1ccc(S(=O)(=O)O)c2cc(S(=O)(=O)O)c(N=Nc3ccc(N=Nc4ccc(S(=O)(=O)O)cc4)c4ccc(S(=O)(=O)O)cc34)c(O)c12 | 6.31 µM (active) |

— PubChem BioAssay (NCATS)
